Data as given in PubChem BioAssay (NCI).
The panel holds about 83,000 compounds, 20% with a hit somewhere; the sample as a whole holds those more often.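 Results are percent growth after 48 hours of single-concentration exposure. 100 means growth as in untreated cells, lower positive values show inhibition; negative values down to -100 show cell death.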 The source made the active and inactive calls. The calls were made as follows: active = growth percent below 10; inactive = the rest.

How the values were obtained:
Assay in all cases: NCI-60 one-dose screen, 48 h (100 = growth as untreated, 0 = no growth, -100 = all killed)
DU-145 prostate = conditions: 10 µM unless noted
K-562 leukemia = conditions: 10 µM unless noted
MALME-3M melanoma = conditions: 10 µM unless noted
MDA-MB-231 breast = conditions: 10 µM unless noted
RXF 393 renal = conditions: 10 µM unless noted
SF-268 CNS = conditions: 10 µM unless noted
SF-295 CNS = conditions: 10 µM unless noted
SF-539 CNS = conditions: 10 µM unless noted
UACC-257 melanoma = conditions: 10 µM unless noted
M14 melanoma = conditions: 10 µM unless noted
HCT-15 colon = conditions: 10 µM unless noted
HT29 colon = conditions: 10 µM unless noted
SNB-75 CNS = conditions: 10 µM unless noted
SNB-19 CNS = conditions: 10 µM unless noted
U251 CNS = conditions: 10 µM unless noted
PC-3 prostate = conditions: 10 µM unless noted
SK-MEL-5 melanoma = conditions: 10 µM unless noted
UACC-62 melanoma = conditions: 10 µM unless noted
LOX IMVI melanoma = conditions: 10 µM
SK-MEL-28 melanoma = conditions: 10 µM unless noted

Measured: growth

COc1ccc2c(Cl)cc(NC(=O)Nc3c(C)cccc3C)nc2c1
inactive: DU-145 prostate 82.6% | K-562 leukemia 72.6% | MDA-MB-231 breast 62.7% | RXF 393 renal 36.3% | SF-268 CNS 81.1% | SF-539 CNS 90.1% | UACC-257 melanoma 76.8% | M14 melanoma 85.6% | HCT-15 colon 95.7% | HT29 colon 88% | SNB-19 CNS 79.3% | U251 CNS 76.1% | PC-3 prostate 72.4% | SK-MEL-5 melanoma 63.6% | UACC-62 melanoma 87.7% | LOX IMVI melanoma 60.7% | SK-MEL-28 melanoma 97%
active: MALME-3M melanoma -1.2% | SF-295 CNS 0.445% | SNB-75 CNS -24.7%

CC(=O)N(C)N=Nc1ccc(C)cc1
inactive: DU-145 prostate 107% | K-562 leukemia 105% | MALME-3M melanoma 94.5% | MDA-MB-231 breast 102% | RXF 393 renal 122% | SF-268 CNS 91.3% | SF-295 CNS 101% | SF-539 CNS 101% | UACC-257 melanoma 101% | M14 melanoma 96.7% | HCT-15 colon 107% | HT29 colon 116% | SNB-75 CNS 93.2% | SNB-19 CNS 101% | U251 CNS 106% | PC-3 prostate 97.7% | SK-MEL-5 melanoma 103% | UACC-62 melanoma 101% | LOX IMVI melanoma 98.1% | SK-MEL-28 melanoma 116%

Cc1c(-c2ccc(C3CCCCC3)cc2)nc2ccc(F)cc2c1C(=O)O
active: SF-295 CNS 2.98% | LOX IMVI melanoma 8.7%
inactive: DU-145 prostate 39.3% | K-562 leukemia 22.9% | MALME-3M melanoma 62.1% | MDA-MB-231 breast 62.7% | RXF 393 renal 74.1% | SF-268 CNS 42.8% | SF-539 CNS 37.1% | UACC-257 melanoma 65.2% | M14 melanoma 47.9% | HCT-15 colon 25.1% | HT29 colon 31.6% | SNB-75 CNS 62.7% | SNB-19 CNS 61.7% | U251 CNS 44.2% | PC-3 prostate 44.9% | SK-MEL-5 melanoma 32.9% | UACC-62 melanoma 43.3% | SK-MEL-28 melanoma 60.8%

O=C(O)Cc1cccc2ccccc12
inactive: DU-145 prostate 115% | K-562 leukemia 96.4% | MALME-3M melanoma 116% | MDA-MB-231 breast 123% | RXF 393 renal 117% | SF-268 CNS 109% | SF-295 CNS 110% | SF-539 CNS 108% | UACC-257 melanoma 90.4% | M14 melanoma 103% | HCT-15 colon 102% | HT29 colon 105% | SNB-75 CNS 82.2% | SNB-19 CNS 116% | U251 CNS 95.1% | PC-3 prostate 106% | SK-MEL-5 melanoma 118% | UACC-62 melanoma 110% | LOX IMVI melanoma 97% | SK-MEL-28 melanoma 121%

Cc1cccc(-[n+]2noc(N)n2)c1
inactive: DU-145 prostate 75.4% | K-562 leukemia 20.2% | MALME-3M melanoma 86.4% | MDA-MB-231 breast 53.7% | RXF 393 renal 99.1% | SF-268 CNS 81.9% | SF-295 CNS 84.5% | SF-539 CNS 91.6% | UACC-257 melanoma 95.2% | M14 melanoma 88.4% | HCT-15 colon 66.4% | HT29 colon 102% | SNB-75 CNS 82.1% | SNB-19 CNS 81.4% | U251 CNS 86% | PC-3 prostate 60.3% | SK-MEL-5 melanoma 97.4% | UACC-62 melanoma 40.7% | LOX IMVI melanoma 46.9% | SK-MEL-28 melanoma 113%

COc1ccc(Nc2cc(Cl)ccc2C(=O)O)cn1
inactive: DU-145 prostate 110% | K-562 leukemia 100% | MALME-3M melanoma 157% | MDA-MB-231 breast 109% | RXF 393 renal 126% | SF-268 CNS 103% | SF-295 CNS 138% | SF-539 CNS 105% | UACC-257 melanoma 40.3% | M14 melanoma 102% | HCT-15 colon 106% | HT29 colon 106% | SNB-75 CNS 99.4% | SNB-19 CNS 96.5% | U251 CNS 105% | PC-3 prostate 99% | SK-MEL-5 melanoma 114% | UACC-62 melanoma 96.3% | LOX IMVI melanoma 98.1% | SK-MEL-28 melanoma 98.8%

CCOC(=O)c1cc(C)[nH]c(=O)c1C#N
inactive: DU-145 prostate 113% | K-562 leukemia 82.6% | MALME-3M melanoma 123% | MDA-MB-231 breast 116% | RXF 393 renal 98.1% | SF-268 CNS 105% | SF-295 CNS 93.5% | SF-539 CNS 95.6% | UACC-257 melanoma 93% | M14 melanoma 102% | HCT-15 colon 101% | HT29 colon 105% | SNB-75 CNS 85.7% | SNB-19 CNS 106% | U251 CNS 102% | PC-3 prostate 80.7% | SK-MEL-5 melanoma 107% | UACC-62 melanoma 104% | LOX IMVI melanoma 97.7% | SK-MEL-28 melanoma 112%
